Screening results deposited in PubChem BioAssay by National Center for Advancing Translational Sciences (NCATS).
Giardia FBPA inh: qHTS Assay for Inhibitors of Fructose-1,6-bisphosphate Aldolase from Giardia Lamblia. A8B2U2. purified Giardia FBPA. Potency, µM (series often up to 59.6 µM), for the others: top-dose activity, negative = inhibition, most hits filed as inhibitors. actives 0.71% (n = 290,000). AID 2451, 2010; also: % is scaled to controls: 0 for no effect and ±100 for the full control effect; nearly all actives have a fitted effect of over 55% in size
Target sequence (A8B2U2 whole entry, looked up): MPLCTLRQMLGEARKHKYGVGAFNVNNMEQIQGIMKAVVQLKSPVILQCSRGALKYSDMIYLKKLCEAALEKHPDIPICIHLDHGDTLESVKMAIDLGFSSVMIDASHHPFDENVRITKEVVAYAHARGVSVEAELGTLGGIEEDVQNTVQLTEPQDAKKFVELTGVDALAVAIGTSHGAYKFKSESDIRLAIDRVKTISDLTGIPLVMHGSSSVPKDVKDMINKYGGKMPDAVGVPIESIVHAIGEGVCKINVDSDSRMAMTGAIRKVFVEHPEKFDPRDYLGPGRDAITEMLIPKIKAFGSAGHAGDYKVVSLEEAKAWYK
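40 nM FBPA preincubated 10 min at RT with compound (up to 57.5 uM final), then substrate plus GAPDH/TPI/NAD/arsenate coupling and diaphorase/resazurin added. Fluorescence read after 20 min at RT, 525/598 nm.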
LmPK inhibitor: qHTS Assay for Inhibitors of Leishmania Mexicana Pyruvate Kinase (LmPK); AID 1721, 2009; purified LmPK, Kinase-Glo ATP luminescence, 1 h; Potency, µM (series often up to 57.5 µM), for inactives: at the top dose activity change, negative = inhibition, usual class: inhibitors; Q27686; actives 0.37% (n = 290,000); also: % is scaled to controls: 0 for no effect and ±100 for the full control effect
Target sequence (Q27686 whole entry, looked up): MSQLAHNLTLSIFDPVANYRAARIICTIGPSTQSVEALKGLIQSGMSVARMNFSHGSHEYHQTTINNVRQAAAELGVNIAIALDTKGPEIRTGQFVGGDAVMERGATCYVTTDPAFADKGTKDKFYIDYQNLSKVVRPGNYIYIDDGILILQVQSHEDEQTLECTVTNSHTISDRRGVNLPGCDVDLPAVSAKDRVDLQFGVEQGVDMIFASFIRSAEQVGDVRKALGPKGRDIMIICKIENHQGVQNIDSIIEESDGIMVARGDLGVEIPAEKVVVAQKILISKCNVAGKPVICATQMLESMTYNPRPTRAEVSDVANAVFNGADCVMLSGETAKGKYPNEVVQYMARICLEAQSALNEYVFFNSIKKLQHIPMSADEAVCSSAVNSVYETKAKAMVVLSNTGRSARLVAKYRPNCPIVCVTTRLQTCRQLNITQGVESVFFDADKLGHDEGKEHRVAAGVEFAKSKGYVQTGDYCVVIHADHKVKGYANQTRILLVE
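0.1 nM LmPK, 0.5 mM PEP, 0.1 mM ADP; 50 mM imidazole pH 7.2, 7 mM MgCl2, 50 mM KCl; 1 h RT. Kinase-Glo luminescence readout, normalized to no-enzyme (full inhibition) and uninhibited wells.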
RE007 growth inh: qHTS Assay for Inhibitors of the HIV-1 protein Vpr; Potency, µM (top dose mostly 92.2 µM), inactives show at the top dose activity change, negative = less growth, most hits filed as inhibitors; actives 0.21% (n = 360,000); S. pombe RE007 Vpr strain, BacTiter-Glo ATP luminescence, 24 h; active = well fitted falling curve with a large enough effect; inconclusive = small, poorly fitted or top-dose-only effect; inactive = no such curve, though single readings can be large or run the other way; also: % is scaled to controls: 0 for no effect and ±100 for the full control effect; nearly all actives have a fitted effect of over 50% in size
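Fission yeast strain RE007, carrying one chromosomally integrated HIV-1 vpr copy, was seeded at OD 0.01 in PMG+AL medium with 23 nL pinned compound. After 24 h at 30 °C and 99% humidity, viability was read by BacTiter-Glo luminescence.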
Sm TGR block: qHTS Assay for the Inhibitors of Schistosoma Mansoni Peroxiredoxins; actives 3% (n = 360,000); Potency, µM (titrated, usually from 114 µM), without a hit: at the highest dose activity change, negative = inhibition, hits mostly inhibitors; purified TGR, DTNB reduction, TNB absorbance 405 nm; Schistosoma mansoni thioredoxin glutathione reductase (TGR), Q962Y6; also: % is scaled to controls: 0 for no effect and ±100 for the full control effect; nearly all actives have a fitted effect of over 60% in size
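First, TGR (20 nM dispensed) and NADPH were mixed with compound. Second, a 15 min room-temperature incubation followed. Third, further NADPH and then DTNB were added to start the reaction. Finally, TNB absorbance was monitored kinetically.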
NS1 function inh: qHTS Assay for Inhibitors of Influenza NS1 Protein Function; Potency, µM (top dose mostly 46.1 µM), for inactives: at the top dose activity, positive = more growth; actives 0.4% (n = 270,000); calls by dose curve; also: actives are rising curves; nearly all actives have a fitted effect of over 50% in size
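Compounds were scored for reversing the slow growth caused by influenza A NS1 in S. cerevisiae, measured by optical density at 600 nm. Assay medium contained 2% galactose at pH 6.0; NS1-free yeast of the same strain were the positive control.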
Tb PYK inh: qHTS of Trypanosoma Brucei Inhibitors | pyruvate kinase (Trypanosoma brucei), Q57TT1 | Potency, µM (series often up to 76.8 µM), inactives show at the top dose activity, negative = inhibition, most hits filed as inhibitors | TbPYK enzyme, Kinase-Glo Plus ATP luminescence, 45 min | actives 0.12% (n = 410,000) | AID 624173, 2012; also: % is scaled to controls: 0 for no effect and ±100 for the full control effect; nearly all actives have a fitted effect of over 50% in size
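Enzyme and substrate buffer are dispensed first and compound is pin-transferred. ADP at 130 uM final then starts the reaction, which runs 45 min at room temperature. Detection reagent is added for 10 min before luminescence is imaged.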
Active calls of the source: *; ? = inconclusive; · = no result given; [ ] = dose if it differs, or a comment. Shown are actives, neighbours in structure and some others; about 3.5% of the full set was active somewhere. Unless noted, calls follow the shape of the dose curve; as a rule, active = well fitted curve in the direction sought with a large enough effect; inconclusive = small, poorly fitted or top-dose-only effect, or another doubt; inactive = no such curve, though single readings can be large; an effect the other way counts as inactive or inconclusive. Potency is read from the fitted curve at half-maximal effect.

SMILES | Giardia FBPA inh | LmPK inhibitor | RE007 growth inh | Sm TGR block | NS1 function inh | Tb PYK inh
C[C@@H]1CCC2C(C)(C)C3CC21CC[C@@]3(C)O (stereo partly drawn) | -3.3% | · | · | · | · | ·
COc1ccc(C(=O)N2CCCN(C)CC2)cc1S(=O)(=O)N(C)Cc1ccccc1 | · | · | 1.7% | 35.5µM* | · | 0.4%
COCCNCC(=O)Nc1ccc(C)c(S(=O)(=O)N2CCCCC2)c1 | ? | 4.8% | -1.5% | 6.2% | · | 17.1%
C=C1C(=O)O[C@H]2[C@H]1[C@H](OC(=O)/C(C)=C\C)C[C@]1(CO1)[C@@H]1[C@H](OC(C)=O)C=C(C)[C@]21O | · | · | 7.3% | · | · | -8.8%
O=C1/C(=C/c2ccco2)SC(=S)N1CCC(=O)N1CCCCC1CCO (stereo not drawn) | · | 14.0% | -10.1% | 22.4µM* | 17.0% | -20.8%
CCc1ccc(OCc2ccc(C(=O)O)o2)cc1 | 15.1% | 2.9% | 2.4% | 35.5µM* | -2.3% | 3.9%
Cc1nn(CC(=O)NCCc2ccco2)c(=O)c2nn(-c3ccccc3)c(C)c12 | 9.2% | 4.4% | -8.9% | 31.6µM* | 15.2% | -10.3%
S=C(NCc1ccco1)Nc1ccccn1 | -0.9% | 0.0% | -16.0% | 14.1µM* | -4.4% | -19.4%
Oc1ccc(/C=N/N2CCN(C3c4ccccc4-c4ccccc43)CC2)cc1 | 29.3% | 2.8% | -5.8% | 0.5% | 7.8% | 3.9%
O=C(CSc1nnc(SCC(=O)c2ccco2)s1)c1ccco1 | -10.0% | 8.9% | -1.4% | 39.8µM* | 0.8% | -11.5%
O=CC1=C(N2CCOCC2)/C(=C/c2ccc(Cl)cc2)CC1 | -6.7% | 0.0% | -20.5% | 22.4µM* | · | 6.5%
Cc1ccc(NC(=O)Cn2c(=O)n(CCCC(=O)NCc3ccc4c(c3)OCO4)c(=O)c3ccccc32)cc1 | · | · | · | 5.2% | · | -0.7%
O=[N+]([O-])c1cc(S(=O)(=O)C(F)(F)F)ccc1Sc1nc2ccccc2[nH]1 | -11.0% | 4.9% | -7.8% | 28.2µM* | 3.2% | 1.8%
CC(=O)N1CCN=C1SCc1ccccc1Cl | -3.0% | 6.9% | -12.1% | -8.2% | 5.4% | 4.7%
CCCCc1ccc(-n2nc3cc(C)c(NC(=O)c4ccc(C#N)cc4F)cc3n2)cc1 | · | · | · | 4.5% | · | 0.2%
COc1ccc(OC)c(-n2c(-c3cc(-c4ccc(F)cc4)n[nH]3)n[nH]c2=S)c1 | 3.0% | 14.1µM* | -13.5% | 2.5% | 12.0% | ?
CCCCC1=CC2=C(c3ccco3)C(=O)C(C)(OC(=O)c3ccc(OC)cc3)C(=O)C2=CN1CC(C)C (stereo not drawn) | ? | -2.4%[11.5 µM] | -3.2% | 14.1µM* | -4.8% | -3.4%
N=c1c2c(-c3ccccc3)c(-c3ccccc3)n(Cc3ccco3)c2ncn1CCO | 0.2% | 1.8% | -3.8% | ? | 1.9% | -0.3%
Cc1ccc(NC(=O)CSc2nnc(CSc3nc(C)cc(C)n3)n2Cc2ccco2)c(C)c1 | 15.3% | 0.9% | -15.1% | 50.1µM* | -4.3% | -9.6%
COc1ccccc1N1C(=O)CC(N(O)c2ccccc2)C1=O (stereo not drawn) | 0.1% | 1.0% | 4.8% | 39.8µM* | 1.1% | -0.3%
O=C(CN1CCN(S(=O)(=O)c2ccc(F)c(Cl)c2)CC1)N1CCc2ccccc2C1 | · | · | 24.2% | · | · | 3.8%
COc1ccc(C2C(C(=O)c3sc(C)nc3C)=C(O)C(=O)N2CCN(C)C)cc1OC (stereo not drawn) | 1.5% | -9.8% | -1.1% | -30.8% | 0.5% | 2.2%
COC(=O)C/C=C\[C@@H](C)[C@@H](/C=N\OC[C@@H](O)[C@H]1O[C@H]2OC(C)(C)O[C@H]2[C@@H]1O)NS(=O)(=O)c1ccc(C)cc1 | 1.0%[12.9 µM] | · | · | · | · | ·
Oc1ccc(NCc2ccccc2OCc2ccc(Cl)cc2)cc1 | · | · | · | 44.7µM* | · | 4.0%
COc1ccc(-n2c(-c3ccc(C(C)(C)C)cc3)n[nH]c2=S)c(OC)c1 | · | · | -25.0% | · | · | ?
SMILES | Giardia FBPA inh | LmPK inhibitor | RE007 growth inh | Sm TGR block | NS1 function inh | Tb PYK inh
COc1ccccc1CNC(=O)C1CCCN(c2nc3ccccc3n3cccc23)C1 (stereo not drawn) | · | · | · | -3.0% | · | -5.3%
COc1ccc(C(=O)/C=C/C(=O)N(CC(=O)NC2CCCCC2)Cc2cccs2)c(O)c1 | -2.5% | -6.4% | -1.1% | 1.58µM* | -9.3% | ?
O=C1CC(NC23CC4CC(CC(C4)C2)C3)C(=O)N1c1ccc2c(c1)OCO2 (stereo not drawn) | -5.0% | -1.7% | -3.6% | 44.7µM* | 3.9% | -5.8%
NC(=O)Nc1cc(-c2cccc(F)c2)sc1C(=O)N[C@H]1CCCNC1 | · | · | · | · | · | -0.1%
CCCCC1=CC2=C(c3ccco3)C(=O)C(C)(OC(=O)c3ccc(OC)cc3)C(=O)C2=CN1CCN1CCOCC1 (stereo not drawn) | ? | -6.5%[11.5 µM] | -7.5% | 44.7µM* | -9.7% | -8.8%
O=C1CC(N2CCC(O)(c3ccc(Cl)cc3)CC2)C(=O)N1Cc1ccc(N2CCCC2=O)cc1 (stereo not drawn) | 9.1% | -1.1% | -21.4% | 31.6µM* | -43.4% | -3.2%
COc1cccc(CNC(=O)CN2C(=O)CCn3nc(-c4cn(C)c5ccccc45)cc32)c1OC | · | · | · | 15.8µM* | · | -2.7%
O=C1/C(=C\c2ccco2)SC(=S)N1C1CCCCC1 | -6.0% | 1.5% | · | 39.8µM* | 20.2% | ·
Cc1ccc([C@H]2Nc3ccc(S(=O)(=O)Nc4cccc(Cl)c4C)cc3[C@H]3C=CC[C@H]32)cc1 | · | · | · | -2.2% | · | -14.4%
Cc1ccc(C)c(Cn2cnc3c(cnn3-c3ccc(F)cc3)c2=O)c1 | · | · | · | 11.8% | · | -3.6%
O=S(=O)(c1cccc(S(=O)(=O)N2CCOCC2)c1)N1CCCCCC1 | -2.9% | 1.6% | -8.9% | -3.0% | 28.2% | 4.5%
CCc1ccccc1NC(=O)CSC1=C(C#N)C(c2ccc(O)c(OC)c2)C2=C(CCCC2=O)N1 (stereo not drawn) | -23.8% | -0.6% | -4.5% | 39.8µM* | 7.7%[9.22 µM] | -9.1%
CCOC(=O)COc1ccc(Br)cc1/C=C1\SC(N)=NC1=O | 0.3% | 1.3% | 1.6% | -17.0% | 20.6% | -10.2%
CCOc1ccc(NC(=O)CN2CCN(CC(=O)Nc3ccc(N(CC)CC)cc3)CC2)cc1 | · | · | · | 1.2% | · | -8.8%
CCn1c(Cc2c(C)[nH]c3ccccc23)nnc1SCC(=O)NCc1ccccc1 | 3.3% | 3.3% | 2.2% | ? | -1.8% | -12.7%
Cc1c(Cl)cccc1-n1ncc(C(=O)NCc2cccs2)c1C1CCN(C(=O)OC(C)(C)C)CC1 | · | · | · | 0.7% | · | -2.0%
Cc1cccc(NC(=O)CN2C(=O)c3ccccc3Sc3ncccc32)c1C | · | · | · | 1.5% | · | 1.1%
